In PubChem BioAssay:
Unmarked numbers belong to inactive results. How the calls were made is not given here.

These compounds were tested against Pantothenate synthetase (Mycobacterium tuberculosis (strain ATCC 25618 / H37Rv)) (UniProt P9WIL5) (assay: Recombinant Mtb pantothenate synthetase (PanC) inhibitors, coupled enzyme, confirmatory (AID 375;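 further: 0% = full reaction with vehicle and 100% = no enzyme background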)). Conditions: coupled enzyme assay; at 10 µM, hits give high values.
Sequence of Pantothenate synthetase (Mycobacterium tuberculosis (strain ATCC 25618 / H37Rv)) (P9WIL5 whole entry, looked up): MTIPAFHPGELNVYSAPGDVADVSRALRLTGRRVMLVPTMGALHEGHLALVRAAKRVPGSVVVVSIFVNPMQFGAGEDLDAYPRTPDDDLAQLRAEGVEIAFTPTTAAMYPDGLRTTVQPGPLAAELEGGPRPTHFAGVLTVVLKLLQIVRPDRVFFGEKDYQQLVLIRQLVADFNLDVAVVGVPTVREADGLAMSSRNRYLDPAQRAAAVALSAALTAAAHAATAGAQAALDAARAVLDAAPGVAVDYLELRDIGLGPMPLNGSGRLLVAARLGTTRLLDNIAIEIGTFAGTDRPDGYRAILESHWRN
`COc1ccc(NC2c3ncccc3C(=O)N2Cc2ccccc2)c(OC)c1` (stereo not given) showed an inhibition of 0%. `COc1ccc(OC)c(C2C(C#N)=C(N)Oc3cc(C)[nH]c(=O)c32)c1` (stereo not given) gave an inhibition of 0%. `CC(C(=O)N1c2ccc(F)cc2CCC1C)N1C(=O)c2ccccc2C1=O` (stereo not given) showed an inhibition of 5%. Compound `CCN(CC)C(=O)C1CCC(CNS(=O)(=O)c2cccc3cccnc23)CC1` (stereo not given) has an inhibition of 0%. In the case of `COCCNC(=O)c1snc2ccc(Cl)cc12`, the inhibition is reported as 0%. `O=C(CN1C(=O)COc2ccccc21)N(Cc1cccnc1)Cc1ccccc1F` gave an inhibition of 0%. `COc1cccc(OC)c1C(=O)N1CCN(S(=O)(=O)c2ccc(C)cc2)CC1` gave an inhibition of 1%. Work on `Nn1c(SCC(=O)Nc2ccccc2)nnc1-c1cccnc1` yielded an inhibition of 0%. Compound `O=C(Nc1ccc2c(c1)OCO2)c1cncc(Br)c1` has an inhibition of 8%. For `COc1ccccc1N1CCN(c2nc3ccccc3nc2C(C#N)C(=O)OC(C)C)CC1` (stereo not given), the inhibition was 1%. `COC(=O)c1cn(C(=O)OC)c2ccccc12` gave an inhibition of 7%. `CCCCN(CCCC)CCCNC(=O)CC1Oc2ccc(C)cc2NC1=O` (stereo not given) was tested, and the inhibition was 3%. Work on `CCOCC(O)CS(=O)Cc1ccccc1` (stereo not given) yielded an inhibition of 0%. With `Cn1nc(C(=O)Nc2cccc(C(F)(F)F)c2)ccc1=O` the inhibition was 0%. In the case of `Nc1c(C(=O)NCCc2ccccc2)nnn1Cc1ccccc1`, the inhibition is reported as 0%. `CC1CCc2nn(CC(=O)NCCCN3CCOCC3)cc2C1` (stereo not given) was tested, and the inhibition was 0%. Work on `COc1ccc(-c2cc(C(=O)N3CCN(Cc4ccccc4)CC3)no2)cc1OC` yielded an inhibition of 3%. Work on `CCCNS(=O)(=O)c1ccc(OCC(=O)NCc2ccc3c(c2)OCO3)cc1` yielded an inhibition of 2%. For `O=C1C2C3C=CC(C3)C2C(=O)N1c1cccc(N2C(=O)C3C4C=CC(C4)C3C2=O)n1` (stereo not given), the inhibition was 0%. `O=C(Nc1ccc(N2CCOCC2)cc1)c1cc2ccccc2o1` showed an inhibition of 0%. Compound `CC(C)CCSc1nc2c(c(=O)[nH]c(=O)n2C)n1CCCc1ccccc1` has an inhibition of 0%. In the case of `CC1Cc2nc(SCC(=O)Nc3nccs3)n(C)c(=O)c2S1` (stereo not given), the inhibition is reported as 0%. `COc1ccc(-c2cc(C(F)(F)F)nc(SCCC(=O)N3CCOCC3)n2)cc1` gave an inhibition of 1%. `Cn1c(=O)c2c(nc(NCc3ccco3)n2C/C=C/c2ccccc2)n(C)c1=O` showed an inhibition of 0%. `CCOC(=O)C1=C(C)NC(C)=C(C(=O)OC)C1c1cccc([N+](=O)[O-])c1` (stereo not given) was tested, and the inhibition was 7%. In the case of `OCCNc1ncnc2c1c(-c1ccccc1)c(-c1ccccc1)n2Cc1ccco1`, the inhibition is reported as 1%. Compound `CCC(=O)Oc1ccc(C/C(=N\O)c2ccc(O)cc2O)o1` has an inhibition of 0%. Compound `O=C(CSC1=NC(=O)C(Cc2ccccc2)C(=O)N1)NC1CCCCC1` (stereo not given) has an inhibition of 0%. `O=C(CN1C(=O)CCS(=O)(=O)c2ccccc21)Nc1cccc(F)c1` showed an inhibition of 5%. With `NS(=O)(=O)c1cc2c(cc1C(F)(F)F)NCNS2(=O)=O` the inhibition was 2%. `C#CCOC(=O)C1C2C=CC(C2)C1C(=O)O` (stereo not given) gave an inhibition of 1%. `CCn1cc(C2=NOC(C(=O)Nc3c(C)nn(Cc4ccc(F)cc4)c3C)C2)c(C)n1` (stereo not given) gave an inhibition of 0%. `Cc1cc2c(c(=O)n1CCN(C)C)C(c1ccncc1)C(C#N)=C(N)O2` (stereo not given) was tested, and the inhibition was 0%. `COc1ccc(Cl)cc1-c1n[nH]c(=S)o1` gave an inhibition of 0%. In the case of `Cc1onc(-c2ccccc2)c1C(=O)N[C@@H]1C(=O)N2[C@@H]1SC(C)(C)[C@@H]2C(=O)O`, the inhibition is reported as 0%. `O=C(COn1nnc2ccc(C(F)(F)F)cc21)Nc1nnc(-c2ccccc2)o1` gave an inhibition of 0%. Work on `COc1ccc(N(CC(=O)Nc2cc(C)ccc2C)S(=O)(=O)c2c(C)nn(C)c2C)cc1` yielded an inhibition of 0%. For `C=CCSC1=C(C#N)C(c2ccccc2C)CC(=O)N1` (stereo not given), the inhibition was 0%. `COc1ccc(C(=O)NCc2ccccc2OC)cc1` gave an inhibition of 0%. In the case of `N#Cc1c(NCc2ccccc2)ccnc1NCc1cccnc1`, the inhibition is reported as 0%.
